For assay [1], the target named is Rap guanine nucleotide exchange factor 3 (Homo sapiens) (UniProt O95398). The assay is described as follows: Confirmatory qHTS for agonist of cAMP-regulated guanine nucleotide exchange factor 3 (EPAC1) (AID 1645881).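 Also: EPAC1 catalysed release of BODIPY-GDP from Rap1B seen as fluorescence loss; 100% = effect of cAMP agonist control; nearly all actives have a fitted effect of over 75% in size.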
Assay [2] deals with Rap guanine nucleotide exchange factor 4 (Homo sapiens) (UniProt Q8WZA2). The assay is described as follows: Confirmatory qHTS for agonist of cAMP-regulated guanine nucleotide exchange factor 4 (EPAC2) (AID 1645884).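 Also: nucleotide exchange releases bodipy-GDP from Rap1 and this lowers its fluorescence; % is scaled to controls: 0 for no effect and ±100 for the full control effect; nearly all actives have a fitted effect of over 65% in size.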
Assay [3] shares this target. The assay is described as follows: Confirmatory qHTS for antagonist of cAMP-regulated guanine nucleotide exchange factor 4 (EPAC2) (AID 1645885). Also: nearly all actives have a fitted effect of over 25% in size. Also: potency is read from the fitted curve at half-maximal effect. As to activity change, negative = inhibition: % is scaled to controls: 0 for no effect and ±100 for the full control effect.
In assay [4] the target is Rap guanine nucleotide exchange factor 3 (Homo sapiens) (UniProt O95398). The assay is described as follows: Counterscreen qHTS for antagonist of cAMP-regulated guanine nucleotide exchange factor 3 (EPAC1) (AID 1645888).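 Also: fluorescence loss as bound BODIPY-GDP is released from Rap1B; % of control where 0% means no effect.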 The method in brief: (§1)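 Rap1B–BODIPY-GDP (250 nM) with 50 uM GDP; compounds pin-transferred to 9.74 nM–152 uM final (activator) or from 7.32 nM upwards (inhibitor). Fluorescence Ex/Em 480/540 nm read at 5 and 30 min, then after adding cAMP or buffer, at room temperature.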

The target is the same in assay [5]. Briefly: Counterscreen qHTS for agonist of cAMP-regulated guanine nucleotide exchange factor 3 (EPAC1) (AID 1645889). Also: % of control where 0% means no effect; nearly all actives have a fitted effect of over 40% in size. The method in brief:
as §1

Molecules are shown by their SMILES. Records with an inconclusive call do not appear. Values without a mark were called inactive. Active and inactive are the calls of the source. Calls follow the shape of the dose curve; as a rule, active = well fitted curve in the direction sought with a large enough effect; inconclusive = small, poorly fitted or top-dose-only effect, or another doubt; inactive = no such curve, though single readings can be large; an effect the other way counts as inactive or inconclusive.

Sequence of Rap guanine nucleotide exchange factor 3 (Homo sapiens) (O95398 whole entry, looked up): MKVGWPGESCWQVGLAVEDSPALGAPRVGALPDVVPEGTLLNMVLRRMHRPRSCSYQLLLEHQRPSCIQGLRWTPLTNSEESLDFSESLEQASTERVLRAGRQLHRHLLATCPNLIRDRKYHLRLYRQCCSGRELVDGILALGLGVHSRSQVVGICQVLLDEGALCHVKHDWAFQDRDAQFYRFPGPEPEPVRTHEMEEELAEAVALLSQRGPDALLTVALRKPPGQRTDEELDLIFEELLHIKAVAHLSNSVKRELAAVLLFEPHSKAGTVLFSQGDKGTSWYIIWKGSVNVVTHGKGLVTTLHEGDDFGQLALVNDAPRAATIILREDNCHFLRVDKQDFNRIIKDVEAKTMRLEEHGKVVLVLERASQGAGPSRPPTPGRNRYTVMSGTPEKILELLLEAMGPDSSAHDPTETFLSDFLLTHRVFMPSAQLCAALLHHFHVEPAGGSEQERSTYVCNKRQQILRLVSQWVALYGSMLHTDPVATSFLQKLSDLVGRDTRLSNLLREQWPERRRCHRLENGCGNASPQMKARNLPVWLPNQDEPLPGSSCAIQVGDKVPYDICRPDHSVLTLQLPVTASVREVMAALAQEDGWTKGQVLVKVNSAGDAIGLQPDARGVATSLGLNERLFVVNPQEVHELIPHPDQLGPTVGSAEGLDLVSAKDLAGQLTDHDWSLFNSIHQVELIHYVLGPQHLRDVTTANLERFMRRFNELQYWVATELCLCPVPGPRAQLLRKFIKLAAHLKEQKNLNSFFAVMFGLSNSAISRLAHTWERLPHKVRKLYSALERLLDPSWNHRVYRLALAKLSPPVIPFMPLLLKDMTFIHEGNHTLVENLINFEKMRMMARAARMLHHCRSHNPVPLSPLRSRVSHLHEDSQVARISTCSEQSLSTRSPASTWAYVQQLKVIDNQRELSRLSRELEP
Sequence of Rap guanine nucleotide exchange factor 4 (Homo sapiens) (Q8WZA2 whole entry, looked up): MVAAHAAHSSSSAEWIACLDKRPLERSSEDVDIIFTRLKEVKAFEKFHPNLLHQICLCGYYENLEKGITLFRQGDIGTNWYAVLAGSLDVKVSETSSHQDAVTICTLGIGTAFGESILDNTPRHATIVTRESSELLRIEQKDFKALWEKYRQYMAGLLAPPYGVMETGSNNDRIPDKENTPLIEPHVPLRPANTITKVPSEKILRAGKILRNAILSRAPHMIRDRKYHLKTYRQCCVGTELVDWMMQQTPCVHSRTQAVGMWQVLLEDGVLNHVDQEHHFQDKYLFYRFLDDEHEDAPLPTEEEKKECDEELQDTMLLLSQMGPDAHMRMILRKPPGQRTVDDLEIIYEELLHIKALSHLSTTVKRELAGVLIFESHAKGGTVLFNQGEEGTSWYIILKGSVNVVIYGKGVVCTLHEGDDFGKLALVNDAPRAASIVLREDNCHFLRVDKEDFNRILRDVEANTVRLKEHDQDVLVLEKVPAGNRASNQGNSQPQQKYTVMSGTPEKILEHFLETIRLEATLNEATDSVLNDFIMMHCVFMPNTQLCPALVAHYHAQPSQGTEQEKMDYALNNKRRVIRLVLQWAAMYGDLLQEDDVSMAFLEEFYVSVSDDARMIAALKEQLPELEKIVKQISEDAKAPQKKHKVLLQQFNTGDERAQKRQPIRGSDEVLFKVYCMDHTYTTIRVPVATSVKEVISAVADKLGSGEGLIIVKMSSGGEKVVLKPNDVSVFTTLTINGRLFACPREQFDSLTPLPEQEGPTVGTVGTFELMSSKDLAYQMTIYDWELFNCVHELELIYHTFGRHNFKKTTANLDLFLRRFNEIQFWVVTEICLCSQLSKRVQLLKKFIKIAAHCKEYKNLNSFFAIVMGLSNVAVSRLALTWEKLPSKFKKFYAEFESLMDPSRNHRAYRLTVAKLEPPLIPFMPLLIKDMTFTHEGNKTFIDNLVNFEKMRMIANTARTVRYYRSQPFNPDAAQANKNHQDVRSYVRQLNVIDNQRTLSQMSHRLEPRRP

In the case of `CCOC(=O)C1=C(C)OC(N)=C(C#N)C1c1cc2c(cc1Br)OCO2` (stereo not given), the Potency result in assay [1] and in assay [3] was “inactive” throughout. The activation was -5.39% [at 17.1 µM, percent relative to cAMP agonist control] in assay [2] and 11% [at 30.8 µM] in assay [5]. Besides, the activity change, negative = inhibition in assay [4] was -23.2% [at 30.8 µM].

Take `CC(C)(C)c1ccc(C(=O)NCC2CCCN2S(=O)(=O)c2ccccc2)cc1` (stereo not given): the Potency entry in assay [1], in assay [2], in assay [3], in assay [4] and in assay [5] was “inactive” throughout.

With `COc1cccc(OCc2nc3ccccc3n2Cc2ccccc2)c1`, the Potency result in assay [1], in assay [2], in assay [3], in assay [4] and in assay [5] was “inactive” each time.

For the compound `Cc1cc2oc(=O)c(CC(=O)O)c(C)c2c2occ(-c3ccccc3)c12`, the Potency result in assay [1], in assay [2], in assay [3], in assay [4] and in assay [5] was “inactive” in each case.

Consider `Cc1ccc(/C=C(\CCC(=O)O)c2nc3ccccc3s2)cc1[N+](=O)[O-]`, for which the Potency result in assay [1] and in assay [3] was “inactive” each time. Further, the activation in assay [2] is 6.79% [at 17.1 µM, percent relative to cAMP agonist control]; in assay [5], 0.0676% [at 30.8 µM]. The activity change, negative = inhibition in assay [4] was -11.2% [at 30.8 µM].

Regarding `Cc1cccc(C(=O)c2c(N)sc3c2CCCC3)c1`, the Potency result in assay [1] and in assay [3] was “inactive” in each case. The activation in assay [2] is -0.129% [at 17.1 µM, percent relative to cAMP agonist control]; in assay [5], 9.69% [at 30.8 µM]. For the same compound, the activity change, negative = inhibition in assay [4] was -3.46% [at 30.8 µM].

Consider `Cc1ccc(C)c(Nc2cc(C)nc(-c3ccccc3O)n2)c1`, for which the Potency entry in assay [1] and in assay [3] was “inactive” in each case. For the same compound, the activation was 10% [at 17.1 µM, percent relative to cAMP agonist control] in assay [2] and 7.83% [at 30.8 µM] in assay [5]. For the same compound, the activity change, negative = inhibition in assay [4] is -8.51% [at 30.8 µM].

For `C=CCN1C(=O)/C(=C/c2ccc(OC(C)=O)c(OCC)c2[N+](=O)[O-])SC1=S`, the Potency result in assay [1] and in assay [3] was “inactive” each time. Moreover, the activation in assay [2] is 0% [at 17.1 µM, percent relative to cAMP agonist control]; in assay [5] it was 52.7% [at 30.8 µM]. Moreover, the activity change, negative = inhibition in assay [4] was 12.5% [at 30.8 µM].

Consider `O=C(C1CC1)N1CCCC(c2ccc(Cl)cc2)=N1`, for which the Potency entry in assay [1] and in assay [3] was “inactive” throughout. Besides, the activation is -19.8% [at 17.1 µM, percent relative to cAMP agonist control] in assay [2] and -0.772% [at 30.8 µM] in assay [5]. Moreover, the activity change, negative = inhibition in assay [4] was -19% [at 30.8 µM].

Turning to `NNc1cccc(C=Cc2ccccc2)cc1=O`, the Potency result in assay [1] and in assay [3] was “inactive” each time. Also, the activation is 0.393% [at 17.1 µM, percent relative to cAMP agonist control] in assay [2] and 27.5% [at 30.8 µM] in assay [5]. Further, the activity change, negative = inhibition in assay [4] was -9.39% [at 30.8 µM].

As for `O=C(O)c1sccc1SCc1ccc(Cl)c(Cl)c1`, the Potency result in assay [1], in assay [2], in assay [3], in assay [4] and in assay [5] was “inactive” each time.

For the compound `CCOC(=O)C1=C(C)N=c2sc(=Cc3cc(Cl)c(OCC(=O)O)c(Cl)c3)c(=O)n2C1c1cccc(OC)c1` (stereo not given), the Potency entry in assay [1], in assay [2], in assay [3], in assay [4] and in assay [5] was “inactive” in each case.

With `COc1cccc(C(=O)Nc2nnc(S(=O)(=O)Nc3cccc(C)c3)s2)c1`, the Potency entry in assay [1], in assay [2], in assay [3], in assay [4] and in assay [5] was “inactive” throughout.

As for `CCCCCC(=O)Nc1cccc(C2=NOC3(C2)C[C@@H](C(N)=O)N(C(=O)CC(c2ccccc2)c2ccccc2)C3)c1` (stereo not given in full), the Potency result in assay [1] and in assay [3] was “inactive” throughout. In addition, the activation in assay [2] is 9.87% [at 17.1 µM, percent relative to cAMP agonist control]; in assay [5], 34.5% [at 30.8 µM]. Further, the activity change, negative = inhibition in assay [4] is -21.4% [at 30.8 µM].

Regarding `CCC(Oc1ccccc1)C(=O)Nc1ccccc1N1CCCC1` (stereo not given), the Potency result in assay [1], in assay [2], in assay [3], in assay [4] and in assay [5] was “inactive” throughout.

As for `CN(CC(=O)Nc1ccccc1C(F)(F)F)C(=O)c1cc(-c2cccs2)nn1-c1ccccc1`, the Potency result in assay [1], in assay [2], in assay [3], in assay [4] and in assay [5] was “inactive” each time.

Take `CN(CC(=O)Nc1cccc(F)c1)C(=O)c1cccc(-n2cccc2)c1`: the Potency entry in assay [1] and in assay [3] was “inactive” throughout. For the same compound, the activation is 6.22% [at 17.1 µM, percent relative to cAMP agonist control] in assay [2] and 14.1% [at 30.8 µM] in assay [5]. The activity change, negative = inhibition in assay [4] is -8.31% [at 30.8 µM].

As to `COc1ccc(C2CC(=O)C3=C(C2)NC(C)=C(C#N)C3c2ccc(N(C)C)cc2)cc1` (stereo not given), the Potency result in assay [1] and in assay [3] was “inactive” throughout. Besides, the activation in assay [2] is 6.82% [at 17.1 µM, percent relative to cAMP agonist control]; in assay [5], 20% [at 30.8 µM]. In addition, the activity change, negative = inhibition in assay [4] is 0.0712% [at 30.8 µM].

`CC(=O)Nc1cccc(C(=O)/C=C/c2ccc(F)cc2)c1`: the Potency entry in assay [1], in assay [2], in assay [3], in assay [4] and in assay [5] was “inactive” throughout.

Turning to `COC(=O)C1=CN(Cc2ccc(OC)c(OC)c2)C=C(C(=O)OC)C1c1ccccc1F`, the Potency entry in assay [1], in assay [2], in assay [4] and in assay [5] was “inactive” in each case. In assay [3], the Potency is 23.9 µM (active).

On to `CCc1ccc(NS(=O)(=O)c2cc3c4c(c2)CCN4C(=O)CC3)cc1`, for which the Potency entry in assay [1], in assay [2], in assay [3], in assay [4] and in assay [5] was “inactive” in each case.

Source of the values: PubChem BioAssay (NCATS).
